Bioassay records as filed in PubChem BioAssay.
Most compounds without a hit are left out; they make up all but 3.5% or so of the library.
FBW7 act = human FBW7 E3 ligase activation, primary screen; Q969H0; AlphaScreen FBW7–phospho-cyclin E peptide binding, activator screen; normalized activity (activation), % at 26.1 µM; 650,000 tested, 0.13% active; AID 1259310; in the data active = normalized activity above about 1.9%;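 note: purified mutant Fbw7 with reduced substrate affinity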
TEAD-YAP block = TEAD-YAP interaction inhibition | AID 1259422 | HEK-TIYL cells, TEAD-Gal4/YAP UAS-luciferase luminescence | 640,000 tested, 1.4% active | inhibition, % at 9.12 µM; in the data active = inhibition above about 32%
GPR151 activ = activators of human GPR151. AID 1508602. Q8TDV0. 650,000 tested, 1% active. PathHunter beta-arrestin GPR151 cells, luminescence. activation, % at 11.2 µM; in the data active = activation above about 4.9%
MITF primary = blocks human microphthalmia-associated transcription factor; AlphaScreen MITF homodimerization, bead proximity signal; inhibition, % at 2.6 µM; 650,000 tested, 0.91% active; AID 1259374; in the data active = inhibition above about 50%
Target sequence (O75030 whole entry, looked up): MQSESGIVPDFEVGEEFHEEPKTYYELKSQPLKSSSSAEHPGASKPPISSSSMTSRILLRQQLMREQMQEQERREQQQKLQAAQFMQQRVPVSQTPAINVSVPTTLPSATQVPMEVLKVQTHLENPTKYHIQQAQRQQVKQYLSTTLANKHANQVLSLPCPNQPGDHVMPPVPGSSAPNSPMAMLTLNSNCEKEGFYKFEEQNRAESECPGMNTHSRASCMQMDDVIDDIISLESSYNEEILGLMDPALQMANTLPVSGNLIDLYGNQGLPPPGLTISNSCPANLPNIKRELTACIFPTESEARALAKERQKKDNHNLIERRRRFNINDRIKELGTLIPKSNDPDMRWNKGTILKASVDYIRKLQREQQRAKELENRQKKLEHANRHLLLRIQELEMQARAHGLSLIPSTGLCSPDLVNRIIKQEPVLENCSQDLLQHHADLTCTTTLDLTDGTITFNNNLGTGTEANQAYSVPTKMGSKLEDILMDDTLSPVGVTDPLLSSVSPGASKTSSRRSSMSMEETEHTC
GPR151 confirm = confirmation of human GPR151 activators; shares compounds with GPR151 activ; GPR151 PathHunter beta-arrestin cells, luminescence, 90 min; % of EA-reagent control over plate median; activation, % at 11.2 µM; 6,700 tested, under 10 active;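 active = mean percent activation across replicates above the confirmation screen cutoff of 4.91%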
GPR119 counter = activates human GPR119 in a GPR151 counter-screen; shares compounds with GPR151 activ; GPR119 PathHunter beta-arrestin cells, luminescence, 90 min; 0 = compound-well median, 100 = enzyme-acceptor control; activation, % at 11.2 µM; 6,700 tested, 0.3% active;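 active = mean percent activation in the counterscreen above 29.09%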;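 note: counterscreen on off-target GPR119 to flag nonselective hits from the GPR151 activator screen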
Large screens that a line does not name were inactive (follow-up assays come after a bar, where shown).

Cc1ccc2c(c1)C1CN(C)CCC1N2S(=O)(=O)c1c(C)[nH]c(=O)[nH]c1=O (stereo not drawn)	none
COc1ccc(S(=O)(=O)N(C)C)c(Cl)c1Cl	GPR151 activ 16 | GPR151 confirm inactive | GPR119 counter inactive
O=C(Nc1nn[nH]n1)c1ccc(-c2ccccc2)cc1	none
C(=C\c1nnc2c3ccccc3ncn12)/c1ccccc1	none
Cc1cccn2c(CN[C@H]3CCCCNC3=O)c(C(=O)N3CCCCC3)nc12	none
CN(c1ccc(C(=O)N2CCCC2)cc1)S(=O)(=O)c1ccc(Cl)cc1	GPR151 activ 6.6 | GPR151 confirm inactive | GPR119 counter inactive
Cc1cccc(-c2cc(C(=O)N3CCN(C)CC3)c3ccccc3n2)c1	GPR151 activ 5.7 | GPR151 confirm inactive | GPR119 counter inactive
CCOc1cc(C=O)ccc1OCC(=O)OC	none
CC(=O)c1c(C)[nH]c(C(=O)Nc2nc3c(C)cc(C)cc3s2)c1C	GPR151 activ 5.9 | GPR151 confirm inactive | GPR119 counter inactive
COc1ccc(C(=O)Oc2c(Cl)cc(/C=C3\SC(N)=NC3=O)cc2OC)cc1	GPR151 activ 8.2 | GPR151 confirm inactive | GPR119 counter inactive
O=C1COc2cc(S(=O)(=O)CCC(=O)N3CCCCCC3)ccc2N1	GPR151 activ 5.1 | GPR151 confirm inactive | GPR119 counter inactive
CSc1nc2ccccc2c(=O)n1C1CCCCC1	GPR151 activ 5.3 | GPR151 confirm inactive | GPR119 counter inactive
COc1ccc(S(=O)(=O)CCC(=O)Nc2ccccc2Br)cc1	GPR151 activ 9.4 | GPR151 confirm inactive | GPR119 counter inactive
COc1ccc(CCNc2cc(C)nc(Nc3cccnc3)n2)cc1	none
Fc1cnc(Nc2ccc(Cn3cccn3)cc2)nc1-c1cc(N2CCOCC2)cc(C(F)(F)F)c1	none
COc1cc(C(=O)NCCc2ccc(S(N)(=O)=O)cc2)c([N+](=O)[O-])cc1OC	none
COc1ccc(CNS(=O)(=O)c2ccc3[nH]c(=O)ccc3c2)cc1	GPR151 activ 6.6 | GPR151 confirm inactive | GPR119 counter inactive
COc1ccc(OC)c(C2C(C(N)=O)=C(C)Nc3nc(CCCO)nn32)c1 (stereo not drawn)	GPR151 activ 7.7 | GPR151 confirm inactive | GPR119 counter inactive
COc1cc(Nc2nc(NCCO)c3[nH]cnc3n2)cc(OC)c1OC	none
Cc1ccc(Cc2c(C)nc3c(C(=O)NCCN4CCOCC4)cnn3c2C)cc1	none
COc1ccccc1N1CCN(C(=O)CS(=O)(=O)c2ccccc2)CC1	none
O=C(Nc1cccc(-c2ccc(F)cc2)c1)C1CCCN(C(=O)c2cscn2)C1 (stereo not drawn)	GPR151 activ 16.7 | GPR151 confirm inactive | GPR119 counter inactive
CCc1cc2[nH]c(C(=O)OC)cc2s1	GPR151 activ 5.0 | GPR151 confirm inactive | GPR119 counter inactive
O=C(CN1Cc2ccccc2OC(c2ccccc2F)C1)NC1CCC(O)CC1 (stereo not drawn)	none
Cc1ccc(N(CC(=O)Nc2ccccc2F)S(C)(=O)=O)cc1Cl	GPR151 activ 14.9 | GPR151 confirm inactive | GPR119 counter inactive
O=C1CS/C(=N/N=C/c2ccccc2[N+](=O)[O-])N1	none
CCCCOC(=O)c1cccc(-c2ccc(/C=C3\C(=O)N(CCO)C(=O)C(C#N)=C3C)o2)c1	GPR151 activ 8.9 | GPR151 confirm inactive | GPR119 counter inactive
O=C(COC(=O)/C=C/c1ccco1)NC1CCCCC1	none
c1ccc(OCCNc2ncnc3nc(Nc4cnccn4)[nH]c23)cc1	GPR151 activ 5.7 | GPR151 confirm inactive | GPR119 counter inactive
CCOC(=O)c1c(N2C(=O)C3C4C=CC(C4)C3C2=O)sc2c1CCC(C)C2 (stereo not drawn)	GPR151 activ 7.3 | GPR151 confirm inactive | GPR119 counter inactive
C[C@H](O)[C@H]1NC(=O)[C@H]2CN(C(=O)c3ccc4ccccc4c3)CCN2C1=O	GPR151 activ 6.2 | GPR151 confirm inactive | GPR119 counter inactive
c1ccc(C2(CNc3ncnc4sc5c(c34)CCCCC5)CCCC2)cc1	none
COc1ccc(-c2cc(C(=O)NN)c3cc(Br)ccc3n2)cc1	GPR151 activ 5.0 | GPR151 confirm inactive | GPR119 counter inactive
CCCNC(=O)c1c(C)[nH]c(C(C)=O)c1C	none
Cc1ccc(N(Cc2ccc(C(=O)NC(C)c3ccccc3)cc2)S(C)(=O)=O)cc1C (stereo not drawn)	GPR151 activ 5.5 | GPR151 confirm inactive | GPR119 counter inactive
COc1ccccc1OCC(=O)Nc1cc(N2CCCS2(=O)=O)ccc1C	none
Cc1ccc2nc(-c3ccc(C)c(NCc4cc([N+](=O)[O-])cc(Br)c4O)c3)oc2c1	none
O=C(Nc1c2c(nn1-c1ccc(Cl)cc1)CS(=O)(=O)C2)C1(c2ccc(Cl)cc2)CCCC1	none
CCOc1cc(C=O)c(Br)cc1OCC(=O)NCCc1ccccc1	none
CCCOc1ccc(/C(O)=C2/C(=O)C(=O)N(CCN3CCOCC3)C2c2ccc(C(C)(C)C)cc2)c(C)c1 (stereo not drawn)	none
COc1cc(Nc2ccnc(Nc3cccc(N(C)C)c3)n2)cc(OC)c1OC	none
COc1ccc(S(=O)(=O)N2CCC(c3nnc(C4CC4)s3)CC2)cc1	none
c1ccc(-c2nc(NCCCN3CCOCC3)cc(-c3ccncc3)n2)nc1	none
Cc1cccc(N(C)c2ccnc3c(-c4cccc(N)c4)cnn23)c1	none
COc1ccc(-c2noc(CC(=O)N3CCCc4ccccc43)n2)cc1	none
COC(NC(=O)/C=C/c1ccccc1)C(Cl)(Cl)Cl (stereo not drawn)	none
COc1cc(CO)c(Br)cc1OCc1ccc(F)cc1	none
CCc1ccccc1NC(=S)N(Cc1cccc(Br)c1)CC1CCC(C(=O)O)CC1 (stereo not drawn)	GPR151 activ 7.9 | GPR151 confirm inactive | GPR119 counter inactive
O=C(NCc1n[nH]c(=S)n1-c1cccc(C(F)(F)F)c1)c1ccc(S(=O)(=O)N2CCCCC2)cc1	GPR151 activ 5.4 | GPR151 confirm inactive | GPR119 counter inactive
CC1CC(=O)c2cnc(N3CCN(Cc4ccccc4)CC3)nc2C1 (stereo not drawn)	none
COc1ccccc1Nc1ncnc2c1c(-c1ccccc1)cn2-c1ccccc1	GPR151 activ 6.8 | GPR151 confirm inactive | GPR119 counter inactive
COC(=O)CCC(C)C1CCC2C3CC[C@@H]4C[C@H](O)CC[C@]4(C)C3C[C@H](O)[C@]12C (stereo partly drawn)	GPR151 activ 6.4 | GPR151 confirm inactive | GPR119 counter inactive
NC(=O)c1ccc(Nc2cc(-c3ccccc3)ccn2)cc1	none
Cc1cc(C)nc(Nc2n[nH]c(COc3ccccc3)n2)n1	GPR151 activ 5.7 | GPR151 confirm inactive | GPR119 counter inactive
